# Screens: PubChem BioAssay, National Center for Advancing Translational Sciences (NCATS)
# Sampled rows, rich in hits. Any-hit rate of the full collection: about 19%.
# TDP1 cell CPT: growth inhibition of DT40 Tdp1-/-;hTDP1 cells with camptothecin (screen for TDP1 inhibitors); 420,000 compounds, 12% hits; chicken DT40 Tdp1-/-;hTDP1 cells + 20 nM CPT, ATP luminescence, 48 h; Potency, µM (series often up to 46.2 µM), inactives show at the highest dose activity change, negative = growth inhibition, usual class: inhibitors; also: potency is read from the fitted curve at half-maximal effect; nearly all actives have a fitted effect of over 55% in size
#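 Chicken DT40 Tdp1-/- cells complemented with human TDP1, 400 cells/well, exposed to compounds plus 20 nM camptothecin for at least 48 h at 37 C; viability read as ATP content by CellTiter-Glo luminescence.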
# HT1080-NT tox: kills 2HG-producing HT-1080-NT fibrosarcoma cells. Potency, µM (highest dose often 46.1 µM), without a hit: at the top dose activity, negative = less viability, usual class: cytotoxic. AID 686970. 360,000 compounds, 1.6% hits. HT-1080-NT fibrosarcoma viability, CellTiter-Glo ATP luminescence, 48 h;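 also: NT is the 2HG producing partner of a matched IDH1 knockdown line; potency is read from the fitted curve at half-maximal effect; 0% = DMSO-treated cells and -100% = media-only wells without cells; nearly all actives have a fitted effect of over 55% in size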
#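 A 48-hour cytotoxicity screen used HT-1080-NT cells plated 2 hours before compound delivery. ATP-based CellTiter-Glo luminescence measured viability, normalized to DMSO and no-cell controls.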
# DT40 TDP1 no CPT: qHTS for Inhibitors of human tyrosyl-DNA phosphodiesterase 1 (TDP1): qHTS in cells in absence of CPT; DT40 Tdp1-/- hTDP1 cells, no CPT, ATP luminescence, 48 h; Potency, µM (doses to about 46.2 µM), for the others: at the highest dose activity change, negative = growth inhibition, actives largely listed as inhibitors; 420,000 compounds, 15% hits; AID 686978, 2013; also: potency is read from the fitted curve at half-maximal effect; nearly all actives have a fitted effect of over 55% in size
#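 Cells were dispensed at 400 per well, compounds added by pin tool, plates incubated ≥48 hr at 37 °C, then CellTiter-Glo added for 30 min at room temperature before luminescence reading. Line: DT40 Tdp1-/- complemented with hTDP1; camptothecin omitted.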
# HT1080 IDH1KD tx: HT-1080 IDH1 knockdown cell toxicity (counter line) | 360,000 compounds, 2% hits | Potency, µM (titrated, usually from 46.1 µM), inactives show top-dose activity, negative = toxicity, actives largely listed as cytotoxic | HT-1080 IDH1 knockdown viability, ATP luminescence, 48 h;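 also: potency is read from the fitted curve at half-maximal effect; 0% = DMSO wells and -100% = cell-free medium wells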
#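 % activity derives from luminescence (CellTiter-Glo), normalised to DMSO and no-cell wells. HT-1080-IDH1KD cells, 750/well, had 48 h compound exposure at 37 °C.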
# IL-1B inflam inh: inflammasome signaling inhibition, IL-1 beta readout. THP-1 LPS/ATP IL-1B secretion, AlphaLISA, 16 h; hits give low values. activity change, % at 57.5 µM. 360,000 compounds, 4.7% hits. AID 743279; in the data active = activity change below about -50%; inconclusive = mostly about -30% to -49%
#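 THP-1 cells pretreated 1 hr with compounds (up to 57.5 uM final), then stimulated with LPS (250 ng/mL final) plus ATP (1.25 mM final); secreted IL-1B measured by AlphaLISA after 16 hr, decreased signal indicating inhibition.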
# Starred values were filed as active, the others as inactive; i = inactive; ? = inconclusive; . = no result given. Unless noted, calls follow the shape of the dose curve; as a rule, active = well fitted curve in the direction sought with a large enough effect; inconclusive = small, poorly fitted or top-dose-only effect, or another doubt; inactive = no such curve, though single readings can be large; an effect the other way counts as inactive or inconclusive. Unless noted, % is scaled to controls: 0 for no effect and ±100 for the full control effect.
SMILES,TDP1 cell CPT,HT1080-NT tox,DT40 TDP1 no CPT,HT1080 IDH1KD tx,IL-1B inflam inh
CCOC(=O)N1CCN(C(=O)CN(c2ccc(C)cc2C)S(=O)(=O)c2ccccc2)CC1,0%,.,-21%,.,.
CCCCNC(=O)[C@@H]1CSC2c3ccc(OC)c(OC)c3C(=O)N21 (stereo partly specified),-13%,-3%,20%,-9%,1
COc1ccc(-n2nc(C(=O)NCC(=O)Nc3cc(OC)c(OC)c(OC)c3)c3ccccc3c2=O)cc1Cl,?,-22%,1.6µM*,-24%,0
NCc1ccccc1,9%,2%,18%,1%,-12
COc1cccc(C(=O)c2cn(CC(=O)NCc3ccco3)c3nc(C)ccc3c2=O)c1,-17%,-3%,-7%,-3%,-19
CCOC(=O)C1=C(C)N=C2SCCC(=O)N2C1c1cc(Br)ccc1OC (stereo unspecified),-5%,7%,-15%,0%,-13
Cc1ccc(C)c(N(CC(=O)NC(C)(C)C)C(=O)CNC(=O)c2cccs2)c1,17%,11%,-22%,1%,4
c1ccc2c(-c3cc(NCc4ccncc4)n4nccc4n3)cccc2c1,-29%,?,6%,0%,14
COc1ccc(/C=C/C(=O)NC(=S)NNC(=O)c2cnccn2)cc1,2.9µM*,?,5.2µM*,?,125
CC(=O)NC(C)(c1ccccc1)c1nc(-c2cccc3cccnc23)cs1 (stereo unspecified),21µM*,1%,15µM*,16%,0
CN(C)c1ccc(/C=[N+]2\C(=O)CC(=O)NC2=O)cc1,7%,.,1%,.,.
CN(C)S(=O)(=O)NCCNc1ccc(C(F)(F)F)cc1[N+](=O)[O-],-36%,-2%,-54%,-25%,-22
O=C(NN=C1CCCC1)c1[nH]c2ccc(Cl)cc2c1-c1ccccc1,?,?,?,12µM*,.
O=C(O)c1ccccc1-c1ccc(/C=c2\sc3nc4cc(Br)cnc4n3c2=O)o1,16µM*,5%,18µM*,-1%,-3
CCc1nc(Nc2ccc(OC)c(OC)c2)c2nnn(Cc3ccccc3Cl)c2n1,-114%,-4%,16µM*,?,-65*
CCSc1ccc2c(c1)N(CCCN1CCN(C)CC1)c1ccccc1S2,26µM*,18µM*,?,?,-57*
Cc1ccc(S(=O)(=O)N(C)CC(=O)NNC(=O)Cc2ccccc2F)cc1,-4%,2%,7%,3%,7
O=C(Nc1ccc(OCc2ccccc2)cc1)c1ccccc1,19%,11%,-1%,11%,-16
O=C(NCC(c1cccnc1)N1CCc2ccccc21)c1cccc(Br)c1 (stereo unspecified),?,.,13µM*,.,.
COc1ccc(Cn2c(CNC(=O)Cc3ccc(OC)c(OC)c3)nc3cccnc32)cc1,-19%,.,-25%,.,.
Cc1cc(C)cc(C(=O)Oc2cc(C)[nH]c(=O)c2[N+](=O)[O-])c1,-14%,12%,-19%,3%,3
COCc1c(C(=O)Nc2ccc3nc(N4CCOCC4)sc3c2)oc2ccccc12,15µM*,-32%,?,-18%,-17
C=CCc1ccccc1OCCSc1nc(-c2ccc(C(C)(C)C)cc2)nc2cc(=O)[nH]n12,23µM*,.,?,.,.
C=CCN(C)CCCCCCOc1ccc(C(=O)c2ccc(Br)cc2)c(F)c1,5µM*,.,5µM*,.,.
CCCCCCN1C[C@@H](O)[C@H](n2cc(COC(=O)c3ccccc3)nn2)C[C@@H]1c1ccc(OC)cc1,?,12%,?,2%,-2
SMILES,TDP1 cell CPT,HT1080-NT tox,DT40 TDP1 no CPT,HT1080 IDH1KD tx,IL-1B inflam inh
CC(C)(C)C(=O)N1c2ccccc2CCc2ccccc21,?,-1%,?,-10%,-9
Cc1cccc(Nc2nc3c(s2)CCCC3)c1,23µM*,-6%,18µM*,0%,-5
COc1ccc(NC(=O)N2CCCC(c3nc(-c4ccc(OC)cc4)no3)C2)cc1 (stereo unspecified),?,-3%,?,-24%,-54*
Nc1ccc2cccc(O)c2c1,?,-19%,13µM*,-7%,20
CSc1ccc(CCNC(=O)CCc2c(C)nc3cc(-c4ccccc4)nn3c2C)cc1,-23%,.,-24%,.,.
CCOc1cc(CNCCSc2nnnn2C)cc(Br)c1OCc1ccccc1F,16µM*,?,13µM*,?,-65*
Cc1ccc(-n2nc3c(=O)n(C(C)C(=O)NCc4ccccc4Cl)nc(C)c3c2C)cc1 (stereo unspecified),?,-4%,?,-8%,-3
C[C@@H]1CN([C@@H](C)CO)C(=O)CCCn2nncc2CO[C@H]1CN(C)C(=O)c1ccccc1,-1%,2%,1%,6%,-6
Cc1cc(C)c(NC(=O)Cn2c(=O)n(Cc3ccc(C(=O)NCc4ccc5c(c4)OCO5)cc3)c(=O)c3ccccc32)c(C)c1,6.5µM*,.,7.3µM*,.,.
N/C(=N\OC(=O)c1ccccc1)c1cccnc1,-11%,7%,8%,2%,5
COc1cc(NC(=O)c2ccccc2F)c(OC)cc1NC(=O)CN1CCOCC1,-19%,-13%,?,-10%,-5
C[C@H](CO)N1C[C@H](C)[C@@H](CN(C)CC2CCCCC2)Oc2ccc(NS(C)(=O)=O)cc2C1=O,1%,4%,2%,6%,6
CC(=O)OC[C@@H]1CN(Cc2ccccc2)C[C@H](n2cnc3c(NCc4ccc(F)cc4)ncnc32)O1,?,-6%,-28%,12%,-3
C(=N\NC(=Nc1ccccc1)c1ccccn1)/c1ccccn1,10µM*,-11%,10µM*,-14%,30
CCOc1ccc(CCNC(=O)c2ccc(CS(=O)(=O)Cc3ccccc3Cl)o2)cc1OCC,16µM*,.,23µM*,.,.
O=C(CSc1nccn1-c1cccc(Cl)c1)NC1CCCC1,-23%,10%,21µM*,16%,-1
CCN(CC)S(=O)(=O)c1ccc(Cc2ncc(C(F)(F)F)cc2Cl)s1,?,-15%,21µM*,-22%,-58*
COc1cc2ncnc(NCc3ccccc3C)c2cc1OC,?,3%,?,8%,-15
COc1cc(OC)cc(-c2c(-c3cccs3)c3cc(-c4ccc5cc[nH]c5c4)ccc3n2C)c1,?,-21%,13µM*,-6%,-10
O=C(N/N=C/c1ccccn1)c1sc2ccccc2c1Cl,16µM*,-12%,13µM*,?,202
